In the supplement of paper PMC6555819:

Legend:
Experiment in all cases: PBM binding z-score (relative to random genomic background probes); higher = stronger binding; sequences stand for … in GC…GCGATTGACAGCGTAGAATGAAGG
[1] = tested on: FXR:RXRa (NR concentration 270 nM, RXRa partner concentration 90 nM)
How it was run: (§1)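 Binding z-scores take random background probes as their reference. They come from custom Agilent 4×180K protein-binding microarrays incubated 1 h with ligand-free nuclear receptor dimers, with antibodies against each partner (one per run) detecting binding. Scanned fluorescence was regression-normalized.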

[2] = tested on: LXRa:RXRa (NR concentration 270 nM, RXRa partner concentration 90 nM)
How it was run: as §1

[3] = tested on: LXRa homodimer (NR concentration 270 nM)
How it was run: as §1

[4] = tested on: LXRb:RXRa (NR concentration 270 nM, RXRa partner concentration 90 nM)
How it was run: as §1

[5] = tested on: LXRb homodimer (NR concentration 270 nM)
How it was run: as §1

[6] = tested on: PPARa:RXRa (NR concentration 270 nM, RXRa partner concentration 90 nM)
How it was run: as §1

[7] = tested on: PPARg:RXRa (NR concentration 180 nM, RXRa partner concentration 90 nM)
How it was run: as §1

[8] = tested on: PPARg:RXRa 270nM:90nM, anti-RXR (NR concentration 270 nM, RXRa partner concentration 90 nM)
How it was run: as §1

[9] = tested on: PPARg:RXRa 30nM:10nM, anti-RXR (NR concentration 30 nM, RXRa partner concentration 10 nM)
How it was run: as §1

[10] = tested on: PPARg:RXRa 90nM:30nM, anti-RXR (NR concentration 90 nM, RXRa partner concentration 30 nM)
How it was run: as §1

[11] = tested on: PPARg:RXRa DBDmut IVT, anti-RXR (DBD mutation: RXRa K156A/R161A, NR concentration 270 nM, RXRa partner concentration 90 nM)
How it was run: as §1

[12] = tested on: PPARg:RXRa IVT, anti-PPARg (NR concentration 270 nM, RXRa partner concentration 90 nM)
How it was run: as §1

[13] = tested on: PPARg DBDmut:RXRa IVT, anti-PPARg (DBD mutation: PPARg1 K132A/R137A, NR concentration 270 nM, RXRa partner concentration 90 nM)
How it was run: as §1

[14] = tested on: PPARg DBDmut IVT, anti-PPARg (DBD mutation: PPARg1 K132A/R137A, NR concentration 270 nM)
How it was run: as §1

[15] = tested on: PPARg homodimer (NR concentration 180 nM)
How it was run: as §1

[16] = tested on: PXR:RXRa (NR concentration 270 nM, RXRa partner concentration 90 nM)
How it was run: as §1

[17] = tested on: PXR homodimer (NR concentration 270 nM)
How it was run: as §1

[18] = tested on: RARa:RXR (NR concentration 270 nM, RXRa partner concentration 90 nM)
How it was run: as §1

[19] = tested on: RARa homodimer (NR concentration 270 nM)
How it was run: as §1

[20] = tested on: RARb:RXRa (NR concentration 270 nM, RXRa partner concentration 90 nM)
How it was run: as §1

Row | Sequence | PBM binding z-score [1] | PBM binding z-score [2] | PBM binding z-score [3] | PBM binding z-score [4] | PBM binding z-score [5] | PBM binding z-score [6] | PBM binding z-score [7] | PBM binding z-score [8] | PBM binding z-score [9] | PBM binding z-score [10] | PBM binding z-score [11] | PBM binding z-score [12] | PBM binding z-score [13] | PBM binding z-score [14] | PBM binding z-score [15] | PBM binding z-score [16] | PBM binding z-score [17] | PBM binding z-score [18] | PBM binding z-score [19] | PBM binding z-score [20]
1 | TCATATAGGTAAACTGGTGAAAGTCCGTAAGTTA | 0.534 | 0.478 | 0.129 | 0.808 | -0.0343 | 1.05 | 0.842 | 2.31 | 3.92 | 3.07 | 3.83 | 2.69 | 1.43 | 1.35 | 0.515 | 0.463 | 0.739 | 0.446 | 1.61 | 0.361
2 | TAGCCTTGGTCAGATCGGGCCAGTATACGCTATA | -0.504 | -0.892 | -0.925 | -0.995 | -0.904 | -0.565 | -0.0905 | -0.29 | -0.644 | -0.566 | -0.7 | -0.297 | -0.203 | -1.18 | -1.31 | -0.578 | -0.538 | -0.611 | -1.58 | 0.307
3 | GTGACTGGGGCATCAGCAGGTTACCATAACTTAA | 0.0842 | 0.236 | -0.049 | 0.942 | -0.399 | 1.75 | 1.86 | 1.89 | 0.217 | 0.996 | 4.3 | 4.9 | 0.566 | 0.266 | 0.222 | 0.254 | 0.042 | 0.669 | -0.0196 | 1.09
4 | TAGCCTAGGTCATGCGGGCCAGTACAGTGTCGGC | 4.21 | 2.99 | 0.179 | 1.48 | -0.174 | 3.65 | 2.42 | 2.56 | 0.126 | 1.61 | 1.55 | 2.81 | 0.187 | -0.334 | 1.24 | 1.55 | -0.513 | 2.47 | -0.899 | 3.61
5 | CCGACTGGGGCATAAGCTTACCATAAGCCAGCCC | -0.673 | -0.689 | -0.589 | -0.747 | -1.15 | -0.16 | 0.765 | 1.04 | -0.348 | 0.228 | 2.59 | 1.57 | -1.09 | -1.16 | -0.394 | -0.775 | -0.649 | -0.694 | -0.632 | -0.11
6 | ATACCAAGGTGATCGTGAGGTCGTAGATACTAAC | 1.57 | 1.07 | 0.236 | 0.929 | -0.173 | 1.73 | 0.732 | 0.484 | -0.23 | -0.092 | 0.0521 | 1.54 | 0.536 | 0.745 | 0.811 | 2.2 | 0.811 | 2.21 | 0.262 | 1.33
7 | ATATGTAGGTTAGCTGGGGTCATTCTGACTAGGC | 4.61 | 5.75 | 3.4 | 4.86 | 1.32 | 5.07 | 5.36 | 5.24 | 2.82 | 4.48 | 7.04 | 6.37 | 3.34 | 2.13 | 2.71 | 6.41 | 3.72 | 5.57 | 1.37 | 2.88
8 | CAAACTAGGTCAAAGATCAAAGTCGAGCCAACCA | 4.71 | 3.87 | 0.503 | 3.15 | 0.553 | 6.47 | 11.6 | 9.58 | 9.42 | 10.6 | 8.07 | 8.58 | 1.49 | 0.885 | 1.76 | 2.81 | 0.46 | 4.42 | 0.53 | 3.99
9 | GCTAGCAGGCCATTTGAGTCACTCAATGACGGGC | -0.524 | -0.643 | -0.699 | -1.05 | -0.622 | -0.463 | 0.311 | -0.7 | -0.625 | -0.728 | 0.829 | -0.00694 | -0.509 | -2.18 | -0.951 | -0.369 | -0.961 | -0.381 | -1.15 | 0.073
10 | TCATATAGGTAAAAGGTGAGAGTCGGTGTGGTAA | 1.07 | 1.56 | -0.0844 | 1.55 | 0.0234 | 4.75 | 8.85 | 8.5 | 7.77 | 10 | 5.3 | 4.91 | 2.38 | 1.33 | 1.91 | 1.43 | 0.171 | 2.43 | 1.17 | 1.77
11 | TCTATTAGTTGATTAGGGCAACGGAAACAGCGGA | 0.551 | 0.44 | 0.103 | 0.473 | 0.812 | 0.801 | 0.284 | 1.99 | 3.35 | 3 | 2.04 | 1.27 | 0.436 | 0.954 | 0.288 | 0.192 | 0.475 | 0.276 | 0.743 | 0.963
12 | TCTTGCAGGCCAGAGGGTCACTCAAGAGGTACGG | 1.13 | 1.04 | -0.621 | 1.3 | -0.52 | 2.81 | 1.99 | 3.39 | 2.63 | 3.38 | 1.23 | 1.74 | 0.108 | 0.193 | 1.21 | 1.65 | -0.469 | 2.21 | -0.686 | 2.44
13 | TCATATAGGTAAAAGGTGGAAGTCGGTGTGGTAA | 0.924 | 0.974 | 0.29 | 1.22 | 0.619 | 3.71 | 6.89 | 7.1 | 6.28 | 7.79 | 5.75 | 3.56 | 0.901 | 0.975 | 2.35 | 0.586 | 0.623 | 1.18 | 1.17 | 0.885
14 | CCTGGGAGGACAGAAGGTCAGAGCTGTCCGCTTT | 1.53 | 1.86 | 0.303 | 1.01 | -0.655 | 2 | -0.0173 | 1.11 | -0.659 | 0.29 | -0.504 | 0.212 | -1.2 | -1.6 | 1.81 | 1.65 | -0.162 | 2.16 | 0.121 | 3.35
